TDP1 cell noCPT: qHTS for Inhibitors of human tyrosyl-DNA phosphodiesterase 1 (TDP1): qHTS in cells in absence of CPT; DT40 Tdp1-/- hTDP1 cells, no CPT, ATP luminescence, 48 h; Potency, µM (highest dose often 46.2 µM), inactives show at the top dose activity change, negative = growth inhibition, usual class: inhibitors; hit rate 15% among 420,000; note: % is set by controls: 0 for no effect and ±100 for the full control effect; nearly all actives have a fitted effect of over 55% in size
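Chicken DT40 Tdp1-/- cells complemented with human TDP1, screened without camptothecin (DMSO vehicle only), 400 cells/well. Compounds pin-transferred, cells incubated at 37 °C for at least 48 hr. Growth read as ATP-dependent luminescence (CellTiter-Glo, 30 min at RT).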
TDP1 cell CPT: qHTS for Inhibitors of human tyrosyl-DNA phosphodiesterase 1 (TDP1): qHTS in cells in presence of CPT. chicken DT40 Tdp1-/-;hTDP1 cells + 20 nM CPT, ATP luminescence, 48 h. hit rate 12% among 420,000. Potency, µM (doses to about 46.2 µM), inactives show at the highest dose activity change, negative = growth inhibition, most hits filed as inhibitors; note: % is set by controls: 0 for no effect and ±100 for the full control effect; nearly all actives have a fitted effect of over 55% in size
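Chicken DT40 Tdp1-/- cells complemented with human TDP1, 400 cells/well, exposed to compounds plus 20 nM camptothecin for at least 48 h at 37 C; viability read as ATP content by CellTiter-Glo luminescence.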
ATXN2 expr inh: Primary qHTS for Inhibitors of ATXN expression | HEK-293 ATXN2-luciferase reporter, luminescence, 24 h | Potency, µM (top dose mostly 57 µM), without a hit: at the top dose activity change, negative = inhibition, hits mostly inhibitors | hit rate 0.72% among 360,000 | AID 1745845, 2022; note: % is set by controls: 0 for no effect and ±100 for the full control effect; nearly all actives have a fitted effect of over 55% in size
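ATXN2-luciferase reporter cells (luciferase flanked by upstream and downstream ATXN2 gene portions) were treated 24 h at 37 °C with compounds at up to 57 uM. SteadyGlo luminescence gave expression; GF-AFC fluorescence gave viability.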
HepG2 tox: qHTS for Inhibitors of TGF-b: Cytotox Counterscreen; Potency, µM (highest dose often 46.1 µM), without a hit: top-dose activity change, negative = cytotoxicity, hits mostly cytotoxic; AID 588856, 2011; HepG2 CAGA-GFP viability, ATP luminescence, 18 h; hit rate 0.76% among 410,000
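CellTiter-Glo luminescence gave cytotoxicity after 18 hours at 37 degrees C. The cells were HepG2 CAGA-GFP in 1% FBS DMEM, stimulated with 500 pg/mL TGF-beta after compound addition. %Activity was normalised to no-cell wells (complete cell-killing) and DMSO (no toxicity), and curves were fitted and classified.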
TGFb SMAD3 inh: qHTS for Inhibitors of TGF-b. AID 588855, 2011. Potency, µM (titrated, usually from 46.1 µM), for inactives: at the highest dose activity, negative = inhibition, actives largely listed as inhibitors. hit rate 1.2% among 410,000. HepG2 CAGA-GFP TGF-b/SMAD3 reporter, GFP fluorescence, 18 h; TGF-beta stimulated, 500 pg/mL final; note: % is set by controls: 0 for no effect and ±100 for the full control effect; nearly all actives have a fitted effect of over 65% in size
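Cell-based qHTS in HEPG2 carrying a CAGA-GFP Smad reporter; compounds added before 500 pg/mL final TGF-beta, 18 h incubation at 37 degrees C, GFP fluorescence quantified per cell by imaging cytometry.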
S2 tox: Viability Counterscreen for Primary qHTS for Inhibitors of ATXN expression. S2 cells (HEK-293 line with an ATXN2-luciferase reporter) viability, CellTiter-Fluor protease fluorescence, 24 h. Potency, µM (highest dose often 56.7 µM), usual class: cytotoxic. hit rate 0.49% among 400,000; note: nearly all actives have a fitted effect of over 40% in size
An asterisk follows results filed as active; i = inactive; ? = inconclusive; . = no result given; [ ] = another dose, or the depositor's remark. Rows were chosen to be rich in hits. Some 17% of all compounds tested hit in one or more screens of this group. Calls come from the whole dose curve; as a rule, active = well fitted curve in the direction sought with a large enough effect; inconclusive = small, poorly fitted or top-dose-only effect, or another doubt; inactive = no such curve, though single readings can be large; an effect the other way counts as inactive or inconclusive. Potency is the fitted concentration of half-maximal effect.

SMILES	TDP1 cell noCPT	TDP1 cell CPT	ATXN2 expr inh	HepG2 tox	TGFb SMAD3 inh	S2 tox
CCc1nc2ccc(C(=O)NCCCn3ccnc3)cn2c1N(C)Cc1ccc(OC)cc1	15µM*	?	1%	-11%	6%	i
CCOC(=O)c1ccc(NCc2nc3ccccc3n2C)cc1	?	?	54%	-20%	-8%	i
O=C(NCCc1ccccc1Cl)c1ccc(Cn2c(=O)c3cccn3c3cccnc32)cc1	10µM*	10µM*	.	10µM*	?	.
COc1ccc(/C(C)=N/Nc2ncc(Cl)cc2Cl)c(O)c1	0.0082µM*	?	-10%	-36%	-26%	i
O=C(COc1ccccc1F)OCc1cc(=O)n2nc(-c3cccs3)sc2n1	-2%	-12%	-4%	3%	-4%	i
CCOC(=O)c1c(C)nc2c(c1C)/C(=N/O)CC(C)(C)C2	23µM*	?	-7%	-30%	-18%	i
O=C(COc1nsnc1N1CCOCC1)Nc1cccc(Cl)c1	-12%	-5%	1%	-2%	19%	i
COc1ccc(NC(=O)C(c2ccc(OC)cc2)n2c(=O)c(-c3cc4ccccc4[nH]3)nc3ccccc32)cc1 (stereo not given)	13µM*	16µM*	.	.	.	.
CCOc1ccc(N(CC(=O)NCCSCc2ccco2)S(=O)(=O)c2ccc(C)cc2)cc1	?	18µM*	-11%	-5%	-4%	i
O=C(c1ccc(Cn2cc([N+](=O)[O-])cn2)o1)N1N=C(C(F)F)CC1(O)C(F)F (stereo not given)	-6%	2%	8%	0%	0%	i
COc1ccc(CN(C)C(=O)CCN(c2ccccc2)S(=O)(=O)c2ccc(C)cc2)c(OC)c1	23µM*	21µM*	-8%	-23%	0%	i
CSc1ccc(/C=C(\NC(=O)c2ccccc2)C(=O)NN)cc1	-11%	-1%	-1%	-2%	13%	i
O=C(c1n[nH]c2ccccc12)N1CCCCC1	-5%	0%	3%	-4%	0%	i
Cc1nn(-c2ccccc2)c(OC(=O)c2cccc(Br)c2)c1S(=O)(=O)c1ccccc1	2%	0%	7%	-1%	3%	i
CC(C)(C)c1ccc(S(=O)(=O)Nc2noc3ccccc23)cc1	-19%	-22%	.	-6%	-14%	i
CCOc1ccc(CN2CCC(Cc3ccccc3)CC2)cc1	?	?	.	-25%	?	i
CCOC(=O)c1c(-c2ccccc2)oc2ccc(NS(=O)(=O)c3ccc(C)cc3)cc12	2.9µM*	2.9µM*	?	-60%	?	?
CCCc1cc(C(=O)N2CCCC(Cc3cccc(Cl)c3)(C(=O)OCC)C2)n(C)n1 (stereo not given)	13µM*	18µM*	-24%	-18%	?	i
CC(C)CNc1ncnc2c1ncn2[C@H]1CN(Cc2ccc(-c3ccccc3)cc2)C[C@@H](CO)O1	4.1µM*	5.2µM*	?	-26%	?	?
N#Cc1nc(-c2ccc(COc3ccccc3)o2)oc1N1CCN(c2ccccc2)CC1	-27%	-2%	15%	-3%	16%	i
CSc1ccc(C2Nc3cccc4cccc(c34)N2)cc1	?	15µM*	.	4%	-1%	i
CCOC(=O)c1c(C)oc2nc(C)nc(N(C)Cc3ccccc3)c12	23µM*	18µM*	?	-17%	-24%	i
Clc1cccc(-c2nnc(-c3ccno3)o2)c1	6%	0%	.	-32%	-6%	i
O=C1Nc2ccc(S(=O)(=O)N3CCCC3)c3ccc(S(=O)(=O)N4CCCC4)c1c23	?	8.2µM*	32%	11%	-20%	i
CC(C)N(C#N)c1nc(N2CCOCC2)nc(N2CCOCC2)n1	10µM*	21µM*	-1%	-3%	4%	i
SMILES	TDP1 cell noCPT	TDP1 cell CPT	ATXN2 expr inh	HepG2 tox	TGFb SMAD3 inh	S2 tox
Cc1ccccc1C(=O)OCc1cc(=O)n2nc(C3CC3)sc2n1	-24%	-14%	40%	-44%	6%	i
O=c1cc(-c2ccccc2)oc2ccc(Cl)cc12	-4%	1%	2%	-2%	4%	i
COc1ccc(C=C2SC(=O)NC2=O)cc1OC	16µM*	?	36%	-8%	11%	i
COc1cc2c(cc1OC)C1N(CC2)C(=O)CCC12C(=O)CCCC2=O (stereo not given)	-4%[9.04 µM]	10%[9.04 µM]	.	.	.	.
COC(=O)c1ccc(Cn2c(SCc3ccccc3)nc3ccncc32)cc1	21µM*	?	.	-2%	-30%	.
CC(C)c1cn(CC[C@@H]2CC[C@@H](NC(=O)C3CCCCC3)[C@@H](CO)O2)nn1	0%	-16%	.	.	.	.
Cc1cc(Cl)nc(-n2nc(C)cc2C)n1	-16%	6%	-10%	4%	9%	i
Cc1ccccc1-c1cnc2c(c1)C(=O)N([C@@H](C)CO)C[C@@H](C)[C@H](CN(C)Cc1ccccc1F)O2	16µM*	?	-7%	-31%	9%	?
COc1cccc(NC(=O)c2sc3nc(C)c(C(=O)Nc4ccc(C)cc4C)c(-c4ccccc4Cl)c3c2N)c1	?	-24%	.	0%	-3%	.
NNC(=O)c1sccc1OCc1ccc(F)cc1	?	7%	-19%[11.3 µM]	-1%	-2%	i
Cc1ccc(-c2csc3ncn(-n4c(C)ccc4C)c(=O)c23)o1	18µM*	23µM*	7%	-16%	0%	i
O=C(NCC(c1ccco1)N1CCCC1)c1ccc(Cl)c(S(=O)(=O)N2CCc3ccccc32)c1 (stereo not given)	7.3µM*	8.2µM*	-26%	-20%	?	?
CCCn1c(=O)c(C(=O)Nc2ncccc2O)c(O)c2ccccc21	-3%	-15%	?	-27%	-15%	.
CCOc1ccc(/C=N/NC(=O)c2cc(-c3ccco3)nc3ccccc23)cc1	23µM*	?	10%	-14%	-2%	i
Cc1noc(NC(=O)c2cccc(Cl)c2Cl)c1C#N	?	?	.	-3%	-8%	i

Compound activity from PubChem BioAssay.
